From PubChem BioAssay
Activity calls are given as the source filed them. Unless noted, how the calls were made is not given here.

Tests used:
[1] = tested on: Wnt5a (protein binding on small-molecule microarray); test: small molecules binding Wnt5a protein – biophysical, small-molecule microarray, 635/667 nm fluorescence, primary screen (AID 1142); conditions: 635 nm fluorescence, higher = more signal;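 further: fluorescence read at 667 nm with signal to noise per printed feature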
[2] = ATP-based viability of Huh7 replicon cells – cell-based, CellTiter-Glo luminescence, basal, 48 h, cytotoxicity control for HCV replication inhibitor project, primary screen (AID 1143); conditions: higher = more signal, called active from +8 up or from −8 down;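 further: Huh7 hepatoma cells carrying a hepatitis C replication reporter with no stimulus; test concentration not given here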
[3] = Pseudomonas biofilm growth suppression – PAO1 strain, BacTiter-Glo luminescence, LB-PBS, primary screen (AID 1144); conditions: P. aeruginosa PAO1 biofilm, 12 h, higher = more signal
[4] = basal CRE-LacZ reporter activity in PC12 – cell-based, unstimulated, primary screen (AID 1145); conditions: no forskolin, luminescence, 4.5 h, higher = more signal, called active from +8 up or from −8 down
[5] = forskolin-driven CRE-LacZ activity in PC12 – cell-based, CRE-LacZ reporter, forskolin-stimulated, primary screen (AID 1146); conditions: luminescence, 4.5 h, higher = more signal, called active from +8 up or from −8 down;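 further: PC12 cells with 6xCRE LacZ reporter stimulated by forskolin 10 µM; beta-galactosidase reporter signal reflecting CREB driven transcription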
[6] = target: Streptavidin (Streptomyces avidinii) (UniProt P22629); test: compounds binding control protein streptavidin – biophysical, small-molecule microarray, 635/667 nm fluorescence, artefact control for SMM compound annotation, primary screen (AID 1147); conditions: higher = more signal;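 further: signal reflects streptavidin binding to arrayed compounds as a control protein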
Chain of Streptavidin (Streptomyces avidinii) (P22629 whole entry, looked up): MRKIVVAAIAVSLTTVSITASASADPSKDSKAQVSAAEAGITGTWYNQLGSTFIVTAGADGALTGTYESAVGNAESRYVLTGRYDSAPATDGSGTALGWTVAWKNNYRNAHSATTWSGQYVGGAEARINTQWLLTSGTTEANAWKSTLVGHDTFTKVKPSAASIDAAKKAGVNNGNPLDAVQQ

[7] = probe aInhba binding on compound microarray – biochemical, small-molecule microarray, 635/667 nm fluorescence, primary screen (AID 1148); conditions: higher = more signal;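 further: score merges 667nm spot fluorescence with signal-to-noise for antibody binding to printed compounds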
[8] = target: Torsin-1A (Homo sapiens) (UniProt O14656); test: TOR1A wild-type binding on microarray – cell lysate, small-molecule microarray, lysate, 635/667 nm, primary screen (AID 1149); conditions: COS7 hTOR1A-WT lysate, 635 nm fluorescence, higher = more signal
Chain of Torsin-1A (Homo sapiens) (O14656 whole entry, looked up): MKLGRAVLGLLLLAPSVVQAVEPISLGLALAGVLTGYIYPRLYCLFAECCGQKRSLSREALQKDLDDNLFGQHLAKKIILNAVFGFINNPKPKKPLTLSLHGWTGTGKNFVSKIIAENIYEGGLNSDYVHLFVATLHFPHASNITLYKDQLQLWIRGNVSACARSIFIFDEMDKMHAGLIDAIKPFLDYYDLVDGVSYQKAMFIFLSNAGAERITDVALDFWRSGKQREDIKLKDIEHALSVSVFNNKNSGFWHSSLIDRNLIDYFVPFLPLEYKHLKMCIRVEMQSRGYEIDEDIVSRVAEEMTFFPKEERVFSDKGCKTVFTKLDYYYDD

[9] = target: Torsin-1A (Homo sapiens) (UniProt O14656); test: torsin A mutant lysate binding on microarrays – cell lysate, small-molecule microarray, COS7 lysate, 635/667 nm fluorescence, primary screen (AID 1150); conditions: COS7 hTOR1A mutant lysate, 635 nm fluorescence, higher = more signal;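 further: score pools 667 nm emission and signal to noise measuring lysate protein binding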
[10] = tested on: Sonic hedgehog protein (Shh); test: Sonic hedgehog microarray binding compounds – biochemical, small-molecule microarray, 635/667 nm fluorescence, primary screen (AID 1151); conditions: 635 nm fluorescence, higher = more signal;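 further: Shh protein binding to compounds spotted on small-molecule microarray slides; score combines spot fluorescence intensity with signal-to-noise across triplicate slides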
[11] = optical density shifts of acrAB sulA E. coli – strain DRC41, OD650, 48 h, E. coli filamentation inducer project, primary screen (AID 1152); conditions: higher = more signal, called active from +8 up or from −8 down;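 further: E. coli MC1000 strain DRC41 lacking acrAB efflux pump and sulA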
[12] = probe aLefty1 binding on compound microarray – biochemical, small-molecule microarray, 635/667 nm fluorescence, primary screen (AID 1153); conditions: higher = more signal;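 further: score merges spot fluorescence with signal-to-noise ratio from the scanned slide images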
[13] = plasmodial surface anion channel blockers, osmotic lysis – cell-based, P. falciparum Indochina, OD700, 1 h, primary screen (AID 1154); conditions: P. falciparum Indochina infected RBC osmotic lysis, higher = more signal, called active from +8 up or from −8 down
[14] = plasmodial surface anion channel blockers, osmotic lysis – cell-based, P. falciparum Indochina, OD700, 2 h, primary screen (AID 1155);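 further: lysis reports solute entry through the parasite surface anion channel PSAC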; conditions: P. falciparum Indochina infected erythrocytes, higher = more signal, called active from +8 up or from −8 down
[15] = changes in parasitized red cell lysis, either direction – P. falciparum Indochina, OD700, 3 h, PSAC antagonist project, primary screen (AID 1156); conditions: P. falciparum-infected erythrocytes, osmotic lysis, higher = more signal, called active from +8 up or from −8 down
[16] = plasmodial surface anion channel blockers, osmotic lysis – cell-based, P. falciparum Indochina, OD700, 18 h, primary screen (AID 1157); conditions: P. falciparum Indochina infected erythrocytes, osmotic lysis OD700, 18 h; higher = more signal, called active from +8 up or from −8 down
[17] = S6 kinase pathway phospho-S6 level changes – cell-based, A549, cytoblot, luminescence, serum-stimulated, primary screen (AID 1158); conditions: 5 h, higher = more signal;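 further: serum-stimulated A549 lung adenocarcinoma cells; signal is phosphorylated S6 detected by cytoblot immunostaining with HRP secondary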
[18] = target: NADPH oxidase 2 (Homo sapiens) (UniProt P04839); test: compounds shifting NOX2 Amplex Red fluorescence – cell-based, HEK293-NOX2, PMA-stimulated, NOX inhibitor project, primary screen (AID 1159); conditions: 45 min, higher = more signal, called active from +8 up or from −8 down; further: test concentration not given here
Chain of NADPH oxidase 2 (Homo sapiens) (P04839 whole entry, looked up): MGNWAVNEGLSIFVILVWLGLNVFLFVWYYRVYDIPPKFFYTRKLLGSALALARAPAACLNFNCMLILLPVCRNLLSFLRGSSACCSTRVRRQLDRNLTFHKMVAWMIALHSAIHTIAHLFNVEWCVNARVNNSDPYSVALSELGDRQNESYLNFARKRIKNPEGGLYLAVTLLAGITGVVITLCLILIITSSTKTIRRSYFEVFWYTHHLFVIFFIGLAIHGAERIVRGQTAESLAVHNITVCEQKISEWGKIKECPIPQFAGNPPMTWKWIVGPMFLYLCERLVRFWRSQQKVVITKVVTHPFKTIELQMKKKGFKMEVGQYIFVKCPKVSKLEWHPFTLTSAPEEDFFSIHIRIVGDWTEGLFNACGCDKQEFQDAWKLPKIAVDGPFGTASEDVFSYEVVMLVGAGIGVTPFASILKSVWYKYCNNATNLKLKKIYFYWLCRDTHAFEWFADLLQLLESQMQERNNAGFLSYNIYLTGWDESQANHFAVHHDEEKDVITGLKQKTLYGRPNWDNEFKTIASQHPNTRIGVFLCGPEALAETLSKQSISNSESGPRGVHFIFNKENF

[19] = target: NADPH oxidase 4 (Homo sapiens) (UniProt Q9NPH5); test: compounds shifting NOX4 Amplex Red fluorescence – cell-based, HEK293-NOX4, tetracycline-induced, NOX inhibitor project, primary screen (AID 1160); conditions: HEK293-NOX4, Amplex Red H2O2 fluorescence, 45 min; higher = more signal, called active from +8 up or from −8 down
Chain of NADPH oxidase 4 (Homo sapiens) (Q9NPH5 whole entry, looked up): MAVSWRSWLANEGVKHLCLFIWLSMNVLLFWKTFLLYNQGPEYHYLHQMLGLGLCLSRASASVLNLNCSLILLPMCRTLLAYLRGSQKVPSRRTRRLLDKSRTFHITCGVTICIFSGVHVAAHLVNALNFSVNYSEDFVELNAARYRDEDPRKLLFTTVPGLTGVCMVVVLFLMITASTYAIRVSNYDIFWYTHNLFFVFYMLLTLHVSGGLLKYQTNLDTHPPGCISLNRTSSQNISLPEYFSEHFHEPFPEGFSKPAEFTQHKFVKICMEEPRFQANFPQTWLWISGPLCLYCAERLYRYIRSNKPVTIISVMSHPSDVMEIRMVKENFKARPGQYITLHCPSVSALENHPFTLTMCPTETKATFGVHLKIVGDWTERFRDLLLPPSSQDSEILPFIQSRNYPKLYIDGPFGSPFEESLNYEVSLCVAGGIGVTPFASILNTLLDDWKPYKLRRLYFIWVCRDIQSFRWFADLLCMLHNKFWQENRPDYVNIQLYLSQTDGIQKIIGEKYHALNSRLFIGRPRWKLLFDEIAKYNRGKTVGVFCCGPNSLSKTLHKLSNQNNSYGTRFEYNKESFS

[20] = target: NADPH oxidase 5 (Homo sapiens) (UniProt Q96PH1); test: compounds shifting NOX5 Amplex Red fluorescence – cell-based, HEK293-NOX5, NOX inhibitor project, primary screen (AID 1161); conditions: HEK293-NOX5, ionomycin, 45 min, higher = more signal
Chain of NADPH oxidase 5 (Homo sapiens) (Q96PH1 whole entry, looked up): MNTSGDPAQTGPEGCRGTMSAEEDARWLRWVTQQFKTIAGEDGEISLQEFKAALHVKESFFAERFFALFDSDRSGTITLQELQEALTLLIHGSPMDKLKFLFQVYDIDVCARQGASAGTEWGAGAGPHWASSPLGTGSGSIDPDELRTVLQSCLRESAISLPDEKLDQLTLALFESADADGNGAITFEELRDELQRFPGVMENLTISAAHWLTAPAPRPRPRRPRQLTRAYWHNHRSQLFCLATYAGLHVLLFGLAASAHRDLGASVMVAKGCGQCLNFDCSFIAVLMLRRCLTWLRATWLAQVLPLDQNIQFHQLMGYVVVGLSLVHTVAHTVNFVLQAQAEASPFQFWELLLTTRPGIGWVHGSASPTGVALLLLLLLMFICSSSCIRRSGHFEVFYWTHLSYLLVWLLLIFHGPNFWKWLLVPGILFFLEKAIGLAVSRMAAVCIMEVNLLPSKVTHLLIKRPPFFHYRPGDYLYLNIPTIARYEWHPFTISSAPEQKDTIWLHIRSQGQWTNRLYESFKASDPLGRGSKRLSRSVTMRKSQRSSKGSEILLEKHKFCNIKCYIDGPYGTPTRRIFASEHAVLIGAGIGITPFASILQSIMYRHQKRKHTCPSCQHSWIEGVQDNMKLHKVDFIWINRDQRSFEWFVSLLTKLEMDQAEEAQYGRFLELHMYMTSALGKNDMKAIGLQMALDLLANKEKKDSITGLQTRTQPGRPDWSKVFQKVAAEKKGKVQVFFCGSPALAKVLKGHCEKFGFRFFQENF

SMILES | composite z-score [1] | z-score [2] | z-score [3] | z-score [4] | z-score [5] | composite z-score [6] | composite z-score [7] | composite z-score [8] | composite z-score [9] | composite z-score [10] | z-score [11] | composite z-score [12] | z-score [13] | z-score [14] | z-score [15] | z-score [16] | z-score [17] | z-score [18] | z-score [19] | z-score [20]
COc1cc(CO)cc(I)c1O[C@H]1C=C(C(=O)NCCO)C[C@@H](NCc2ccc(F)cc2)[C@@H]1O | 0.617 | -1.76 (inactive) | -0.613 (inactive) | 10 (active) | -1.05 (inactive) | -0.156 | -0.101 | 0.0626 | 0.0975 | 0.591 | 0.548 (inactive) | -0.24 | 21.8 (active) | 5.43 (inactive) | 4.03 (inactive) | 1.36 (inactive) | 0.325 | -1.07 (inactive) | -1.05 (inactive) | -0.994
COC(=O)[C@@]1(Cc2ccccc2)[C@H]2c3cc(C(=O)N(C)C)n(CCN4CNCC4=O)c3C[C@H]2CN1C(=O)c1ccccc1 | 0.569 | 0.106 (inactive) | -0.505 (inactive) | 0.0007 (inactive) | 0.547 (inactive) | 1.54 | 1.28 | 3.83 | 4.06 | -1.85 | -0.65 (inactive) | 0.673 | 0.274 (inactive) | 0.759 (inactive) | 0.307 (inactive) | 0.789 (inactive) | -0.646 | 0.61 (inactive) | 0.554 (inactive) | 0.0884
C=CCNC(=O)[C@H]1[C@@H]2C(=O)O[C@@H](c3ccccc3)[C@@H](c3ccccc3)N2[C@@H](c2ccc(O)cc2)[C@]12C(=O)Nc1ccc(C#CC3(O)CCCCCC3)cc12 | -0.0118 | -1.11 (inactive) | -1.06 (inactive) | -0.0246 (inactive) | -0.301 (inactive) | 0.163 | 0.0899 | 0.935 | 1.89 | 1.13 | -1.14 (inactive) | 0.898 | 1.79 (inactive) | 0.749 (inactive) | 0.514 (inactive) | 0.319 (inactive) | 0.356 | 1.71 (inactive) | 0.772 (inactive) | 1.06
CCCCCCCCCCC(O)C1C=CC2C(=O)N(C)C(=O)C2N1NC(=O)OC(C)(C)C (stereo not given) | -0.121 | -3.15 (inactive) | 0.918 (inactive) | 0.632 (inactive) | 0.584 (inactive) | 0.548 | 0.0198 | -0.436 | 0.0812 | -0.813 | -3.07 (inactive) | -0.239 | 8.95 (active) | 2.45 (inactive) | -1.28 (inactive) | 1.81 (inactive) | -1.36 | -0.67 (inactive) | -7.78 (inactive) | -3.78
COc1cccc(/C=C/C=O)c1 | 0.279 | -0.0204 (inactive) | -0.301 (inactive) | 0.0026 (inactive) | 0.599 (inactive) | -0.283 | 0.156 | 0.582 | 0.351 | 0.0757 | 1.46 (inactive) | 0.212 | 0.206 (inactive) | -0.11 (inactive) | -0.648 (inactive) | -0.0641 (inactive) | 0.0159 | -0.759 (inactive) | -0.228 (inactive) | 0.985
O=C1OCC=C[C@H]2OC34C=CCN(c5ccc(Cl)cc5)C(=O)[C@H]3N(CCO)C(=O)[C@@H]4[C@@H]12 (stereo not given in full) | -0.649 | 0.168 (inactive) | 3.17 (inactive) | 0.601 (inactive) | -0.663 (inactive) | -1.02 | -0.26 | -0.846 | -1.84 | -0.889 | -0.367 (inactive) | -0.147 | 0.506 (inactive) | 0.0971 (inactive) | 0.111 (inactive) | 0.403 (inactive) | -0.677 | 1.12 (inactive) | 0.908 (inactive) | 1.31
CO[C@H]1O[C@H](CO)[C@@H](OC(=O)Nc2ccccc2-c2ccccc2)[C@H](OC(=O)Nc2ccc3c(c2)OCO3)[C@H]1OC(=O)Nc1ccc2c(c1)OCO2 | 0.35 | -1.48 (inactive) | -0.158 (inactive) | 0.792 (inactive) | -0.97 (inactive) | 0.144 | 0.271 | 0.5 | 0.723 | 1.42 | 1.27 (inactive) | 0.809 | 6.03 (inactive) | 1.08 (inactive) | 0.52 (inactive) | 0.666 (inactive) | -0.0053 | -2.21 (inactive) | -1.18 (inactive) | -2.42
[N-]=[N+]=NCc1ccccc1C[C@@]1(C(=O)NCc2ccccc2)N=C(c2ccc(OCCCO)cc2)O[C@@H]1c1ccccc1N=[N+]=[N-] | 0.122 | -3.96 (inactive) | 0.0507 (inactive) | 1.05 (inactive) | -0.639 (inactive) | 1.2 | -0.003 | 0.0959 | 0.461 | -1.08 | -0.0632 (inactive) | -0.221 | 32.6 (active) | 33.3 (active) | 2.4 (inactive) | 3.61 (inactive) | 0.108 | 0.0504 (inactive) | -0.437 (inactive) | -1.22
CCCC[C@@H]1C[C@H]1[C@@H](NC(=O)c1cccs1)c1ccc(C(F)(F)F)cc1 | -0.553 | -0.368 (inactive) | 0.195 (inactive) | 0.962 (inactive) | 1.57 (inactive) | 0.189 | -0.147 | -0.848 | -0.589 | 0.652 | -2.61 (inactive) | 0.101 | 1.5 (inactive) | 0.987 (inactive) | 0.247 (inactive) | 0.592 (inactive) | -0.79 | -0.934 (inactive) | -2.08 (inactive) | -0.948
